# Data reported in the supplement of paper PMC10849652.
# Targets with a hit are over-represented here; the source holds about 7,900 in all. About 0.6% of all pairs of compound and target were hits. Values without a mark were called inactive.
# Compound: CN1C2=C(C3=C1C(=O)N(N=C3)CC4=CC(=CC=C4)N)SC(=C2)S(=O)C
# Experiment: log2 fold change, soluble protein after heating vs DMSO (PISA); higher = thermal stabilisation; K562 cells, 10 uM, 30 min; active = over 0.2 and 3.5 SD of the protein, either way, in both replicates (recomputed)
# Procedure, shortened: (§1)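 K562 cells at 2×10^6 cells/mL were treated with 10 μM compound for 30 min. Aliquots were heated for 3 min across 48°C-58°C, pooled, and extracted in PBS with 0.5% NP-40 at 4°C; soluble protein was the supernatant after 21,000xg for 90 min. Soluble protein was quantified by TMTpro 16plex LC-MS/MS with channel sums equalised, and reported as log2 fold change in thermal stability against DMSO controls, with values from duplicates.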
# UniProt Q08431, sequence (Q08431 whole entry, looked up): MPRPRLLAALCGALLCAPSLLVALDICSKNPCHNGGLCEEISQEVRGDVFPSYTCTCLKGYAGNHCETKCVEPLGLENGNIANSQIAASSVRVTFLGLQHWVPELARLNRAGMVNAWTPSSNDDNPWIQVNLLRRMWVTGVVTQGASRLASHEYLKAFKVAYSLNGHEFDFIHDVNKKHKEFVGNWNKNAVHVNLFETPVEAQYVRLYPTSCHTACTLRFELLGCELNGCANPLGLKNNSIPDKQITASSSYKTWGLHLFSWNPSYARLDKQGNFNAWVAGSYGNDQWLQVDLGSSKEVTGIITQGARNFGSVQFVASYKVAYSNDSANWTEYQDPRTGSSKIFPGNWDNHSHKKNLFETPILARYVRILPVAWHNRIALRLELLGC
# UniProt P32019, sequence (P32019 whole entry, looked up): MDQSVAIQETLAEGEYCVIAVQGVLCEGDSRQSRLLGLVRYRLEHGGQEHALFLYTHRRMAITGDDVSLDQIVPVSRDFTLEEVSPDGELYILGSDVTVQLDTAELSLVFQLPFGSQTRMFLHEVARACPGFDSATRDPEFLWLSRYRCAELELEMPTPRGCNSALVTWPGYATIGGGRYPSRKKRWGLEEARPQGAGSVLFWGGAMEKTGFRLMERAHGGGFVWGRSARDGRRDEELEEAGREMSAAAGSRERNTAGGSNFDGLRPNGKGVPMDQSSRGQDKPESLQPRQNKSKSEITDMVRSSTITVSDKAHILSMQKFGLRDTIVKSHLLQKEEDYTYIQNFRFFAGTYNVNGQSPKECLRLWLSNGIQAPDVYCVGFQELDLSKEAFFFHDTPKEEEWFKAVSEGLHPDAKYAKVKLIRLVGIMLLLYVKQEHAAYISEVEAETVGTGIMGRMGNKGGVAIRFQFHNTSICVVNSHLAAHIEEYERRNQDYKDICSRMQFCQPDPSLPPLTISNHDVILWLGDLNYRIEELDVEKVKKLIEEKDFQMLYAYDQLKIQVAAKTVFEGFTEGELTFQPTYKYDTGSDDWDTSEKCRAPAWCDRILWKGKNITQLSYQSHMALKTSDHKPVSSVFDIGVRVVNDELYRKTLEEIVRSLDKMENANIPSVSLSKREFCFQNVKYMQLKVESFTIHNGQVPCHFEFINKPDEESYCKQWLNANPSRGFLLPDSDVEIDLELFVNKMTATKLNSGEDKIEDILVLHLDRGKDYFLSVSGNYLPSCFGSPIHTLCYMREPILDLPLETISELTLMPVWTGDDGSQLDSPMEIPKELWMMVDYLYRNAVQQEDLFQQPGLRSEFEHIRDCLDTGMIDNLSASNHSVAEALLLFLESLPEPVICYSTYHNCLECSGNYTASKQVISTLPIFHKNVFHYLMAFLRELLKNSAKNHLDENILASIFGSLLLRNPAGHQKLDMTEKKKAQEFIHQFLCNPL
# UniProt Q96GA3, sequence (Q96GA3 whole entry, looked up): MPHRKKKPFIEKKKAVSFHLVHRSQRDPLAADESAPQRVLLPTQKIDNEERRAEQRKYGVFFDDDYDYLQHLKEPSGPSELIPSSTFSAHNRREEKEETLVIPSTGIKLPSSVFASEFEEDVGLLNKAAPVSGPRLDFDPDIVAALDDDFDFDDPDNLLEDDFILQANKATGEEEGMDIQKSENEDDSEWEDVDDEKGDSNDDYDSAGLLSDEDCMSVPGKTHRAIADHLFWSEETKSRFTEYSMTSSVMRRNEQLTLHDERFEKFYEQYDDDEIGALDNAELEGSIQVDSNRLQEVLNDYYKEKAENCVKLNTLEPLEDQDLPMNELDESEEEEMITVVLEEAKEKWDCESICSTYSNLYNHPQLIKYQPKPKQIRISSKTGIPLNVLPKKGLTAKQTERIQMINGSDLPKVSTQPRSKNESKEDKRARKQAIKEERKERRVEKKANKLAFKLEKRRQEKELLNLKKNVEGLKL
# UniProt Q9Y496, sequence (Q9Y496 whole entry, looked up): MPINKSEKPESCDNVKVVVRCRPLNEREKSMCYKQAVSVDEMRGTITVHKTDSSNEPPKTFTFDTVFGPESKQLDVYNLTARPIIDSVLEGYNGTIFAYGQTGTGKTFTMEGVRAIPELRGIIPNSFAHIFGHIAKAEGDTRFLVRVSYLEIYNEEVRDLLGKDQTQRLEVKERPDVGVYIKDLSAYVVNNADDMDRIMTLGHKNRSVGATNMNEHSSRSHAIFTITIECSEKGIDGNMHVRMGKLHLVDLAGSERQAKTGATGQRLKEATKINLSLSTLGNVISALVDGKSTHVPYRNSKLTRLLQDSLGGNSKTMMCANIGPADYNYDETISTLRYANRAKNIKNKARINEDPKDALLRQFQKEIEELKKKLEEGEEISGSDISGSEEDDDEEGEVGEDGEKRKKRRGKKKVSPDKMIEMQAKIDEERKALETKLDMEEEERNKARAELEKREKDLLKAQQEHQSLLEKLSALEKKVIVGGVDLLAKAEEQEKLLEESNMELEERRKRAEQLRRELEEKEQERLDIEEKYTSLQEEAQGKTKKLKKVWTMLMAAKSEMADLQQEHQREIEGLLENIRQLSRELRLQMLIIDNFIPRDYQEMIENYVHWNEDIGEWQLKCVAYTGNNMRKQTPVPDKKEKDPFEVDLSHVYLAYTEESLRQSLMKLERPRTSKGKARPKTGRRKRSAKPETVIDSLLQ
# UniProt Q9H6V9, sequence (Q9H6V9 whole entry, looked up): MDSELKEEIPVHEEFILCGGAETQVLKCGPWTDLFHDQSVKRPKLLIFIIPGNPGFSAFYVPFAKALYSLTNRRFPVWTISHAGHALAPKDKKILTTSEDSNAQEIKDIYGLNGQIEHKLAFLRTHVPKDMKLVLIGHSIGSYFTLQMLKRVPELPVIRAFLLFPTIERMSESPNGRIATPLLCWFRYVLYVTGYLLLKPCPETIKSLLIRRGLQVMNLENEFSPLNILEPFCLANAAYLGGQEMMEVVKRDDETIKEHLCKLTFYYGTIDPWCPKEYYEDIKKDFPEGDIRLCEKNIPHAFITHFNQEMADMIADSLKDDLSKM
# UniProt Q9UIQ6, sequence (Q9UIQ6 whole entry, looked up): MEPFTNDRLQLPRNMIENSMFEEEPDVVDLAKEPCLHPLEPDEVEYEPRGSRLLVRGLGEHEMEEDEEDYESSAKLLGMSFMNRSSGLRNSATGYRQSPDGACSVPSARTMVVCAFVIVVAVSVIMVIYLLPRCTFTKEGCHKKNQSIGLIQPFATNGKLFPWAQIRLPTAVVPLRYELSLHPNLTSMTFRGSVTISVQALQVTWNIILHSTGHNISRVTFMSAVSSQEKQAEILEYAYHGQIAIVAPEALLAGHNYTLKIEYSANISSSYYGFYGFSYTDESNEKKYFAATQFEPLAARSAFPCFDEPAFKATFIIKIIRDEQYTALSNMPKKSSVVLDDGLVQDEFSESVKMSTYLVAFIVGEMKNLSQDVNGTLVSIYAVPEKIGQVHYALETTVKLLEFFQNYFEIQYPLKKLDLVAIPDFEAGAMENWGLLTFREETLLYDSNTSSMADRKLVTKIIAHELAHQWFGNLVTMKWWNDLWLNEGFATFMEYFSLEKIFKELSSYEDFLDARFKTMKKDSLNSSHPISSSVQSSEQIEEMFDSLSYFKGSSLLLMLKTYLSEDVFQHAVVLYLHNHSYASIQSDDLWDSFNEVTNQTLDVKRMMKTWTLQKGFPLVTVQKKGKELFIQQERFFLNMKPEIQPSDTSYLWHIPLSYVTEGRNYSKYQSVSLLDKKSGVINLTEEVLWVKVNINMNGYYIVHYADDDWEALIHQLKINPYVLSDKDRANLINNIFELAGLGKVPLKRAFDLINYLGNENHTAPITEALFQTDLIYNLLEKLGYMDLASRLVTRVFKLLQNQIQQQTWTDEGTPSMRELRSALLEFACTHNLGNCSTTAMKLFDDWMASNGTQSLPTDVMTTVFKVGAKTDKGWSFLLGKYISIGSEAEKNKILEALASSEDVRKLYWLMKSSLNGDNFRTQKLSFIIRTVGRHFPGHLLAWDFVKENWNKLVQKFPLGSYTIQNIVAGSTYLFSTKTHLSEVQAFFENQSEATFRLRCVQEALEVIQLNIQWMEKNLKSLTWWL
# UniProt Q14624, sequence (Q14624 whole entry, looked up): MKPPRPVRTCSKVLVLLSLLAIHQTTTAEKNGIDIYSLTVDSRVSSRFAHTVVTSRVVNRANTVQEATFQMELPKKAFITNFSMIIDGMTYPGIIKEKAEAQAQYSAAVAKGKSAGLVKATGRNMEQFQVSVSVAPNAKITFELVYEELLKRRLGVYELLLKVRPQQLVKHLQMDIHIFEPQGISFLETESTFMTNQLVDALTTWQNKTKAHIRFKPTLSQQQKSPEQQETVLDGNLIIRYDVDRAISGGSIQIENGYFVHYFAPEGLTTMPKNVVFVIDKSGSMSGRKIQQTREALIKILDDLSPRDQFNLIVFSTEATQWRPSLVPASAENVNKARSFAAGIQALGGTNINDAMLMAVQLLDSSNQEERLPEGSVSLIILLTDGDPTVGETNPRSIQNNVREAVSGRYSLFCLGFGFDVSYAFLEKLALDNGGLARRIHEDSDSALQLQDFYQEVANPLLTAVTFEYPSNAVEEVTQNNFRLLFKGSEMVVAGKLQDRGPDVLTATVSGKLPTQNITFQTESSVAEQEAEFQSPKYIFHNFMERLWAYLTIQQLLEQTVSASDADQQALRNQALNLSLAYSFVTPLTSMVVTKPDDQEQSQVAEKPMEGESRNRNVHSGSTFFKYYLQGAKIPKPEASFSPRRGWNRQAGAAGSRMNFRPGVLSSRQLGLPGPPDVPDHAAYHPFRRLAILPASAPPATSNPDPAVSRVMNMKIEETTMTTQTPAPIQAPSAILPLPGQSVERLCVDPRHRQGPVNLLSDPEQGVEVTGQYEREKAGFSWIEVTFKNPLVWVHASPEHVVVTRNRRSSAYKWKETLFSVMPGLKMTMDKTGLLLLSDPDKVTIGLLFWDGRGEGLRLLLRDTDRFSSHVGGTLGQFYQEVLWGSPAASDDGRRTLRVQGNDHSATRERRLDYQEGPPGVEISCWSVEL
# UniProt P49006, sequence (P49006 whole entry, looked up): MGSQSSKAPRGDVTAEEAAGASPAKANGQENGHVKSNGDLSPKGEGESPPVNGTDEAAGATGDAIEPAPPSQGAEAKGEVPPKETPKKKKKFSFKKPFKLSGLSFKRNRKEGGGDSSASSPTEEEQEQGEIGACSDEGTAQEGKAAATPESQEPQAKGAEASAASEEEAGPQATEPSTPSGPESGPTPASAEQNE
row,Target,log2 fold change
1,KDM3B (UniProt Q7LBC6),-0.049
2,MAP2K7 isoform 4 (UniProt O14733),-0.065
3,MIEF1 (UniProt L0R8F8),-0.028
4,MARCKSL1 (UniProt P49006),-0.08
5,MEPCE (UniProt Q7L2J0),0.007
6,MCUR1 (UniProt Q96AQ8),-0.042
7,MED1 (UniProt Q15648),0.024
8,LNPEP (UniProt Q9UIQ6),-0.025
9,IPO7 (UniProt O95373),-0.011
10,LMNB1 (UniProt P20700),-0.034
11,MAGEC2 (UniProt Q9UBF1),-0.063
12,KDELR2 (UniProt P33947),-0.063
13,INTS7 (UniProt Q9NVH2),0.069
14,LMBRD2 (UniProt Q68DH5),-0.008
15,INPP5B (UniProt P32019),0.12
16,IRF2BPL (UniProt Q9H1B7),-0.068
17,KIF3A (UniProt Q9Y496),-0.023
18,LNPK (UniProt Q9C0E8),0.012
19,LEO1 (UniProt Q8WVC0),-0.033
20,MCU (UniProt Q8NE86),-0.045

row,Target,log2 fold change
1,MAP1LC3B2 (UniProt A6NCE7),-0.015
2,MAST4 (UniProt O15021),-0.115
3,ILK (UniProt Q13418),0.125
4,LARP7 isoform 3 (UniProt Q4G0J3),0.014
5,LDAH isoform 2 (UniProt Q9H6V9),-0.137
6,MFN2 (UniProt O95140),-0.011
7,MAGOHB (UniProt Q96A72),-0.039
8,LMNB2 (UniProt Q03252),-0.01
9,LTV1 (UniProt Q96GA3),0.189
10,KLHL18 (UniProt O94889),0
11,MFSD5 isoform 2 (UniProt Q6N075),-0.056
12,MEAK7 (UniProt Q6P9B6),-0.033
13,MCCC2 (UniProt Q9HCC0),-0.031
14,ITIH4 (UniProt Q14624),0.177
15,KNTC1 (UniProt P50748),0.027
16,MFGE8 (UniProt Q08431),0.114
17,KCT2 (UniProt Q8NC54),-0.051
18,MAPK9 (UniProt P45984),-0.038
19,LSS (UniProt P48449),-0.025

# Compound: CN1CCC(CNc2ccc3ncc(-c4cccc(OC(F)(F)F)c4)n3n2)CC1
# Experiment: as above
# Procedure, shortened: as §1
row,Target,log2 fold change
1,KDM3B (UniProt Q7LBC6),-0.071
2,MAP2K7 isoform 4 (UniProt O14733),-0.15
3,MIEF1 (UniProt L0R8F8),-0.021
4,MARCKSL1 (UniProt P49006),0.147
5,MEPCE (UniProt Q7L2J0),-0.051
6,MCUR1 (UniProt Q96AQ8),-0.115
7,MED1 (UniProt Q15648),-0.025
8,LNPEP (UniProt Q9UIQ6),0.024
9,IPO7 (UniProt O95373),-0.248 (active)
10,LMNB1 (UniProt P20700),0.026
11,MAGEC2 (UniProt Q9UBF1),0
12,KDELR2 (UniProt P33947),0.255
13,INTS7 (UniProt Q9NVH2),0.3
14,LMBRD2 (UniProt Q68DH5),-0.362 (active)
15,INPP5B (UniProt P32019),0.003
16,IRF2BPL (UniProt Q9H1B7),-0.018
17,KIF3A (UniProt Q9Y496),-0.162
18,LNPK (UniProt Q9C0E8),0.059
19,LEO1 (UniProt Q8WVC0),-0.048
20,MCU (UniProt Q8NE86),-0.23 (active)

row,Target,log2 fold change
1,MAP1LC3B2 (UniProt A6NCE7),0.108
2,MAST4 (UniProt O15021),-0.384
3,ILK (UniProt Q13418),-0.191
4,LARP7 isoform 3 (UniProt Q4G0J3),-0.075
5,LDAH isoform 2 (UniProt Q9H6V9),-0.688 (active)
6,MFN2 (UniProt O95140),-0.213
7,MAGOHB (UniProt Q96A72),0.023
8,LMNB2 (UniProt Q03252),0.014
9,LTV1 (UniProt Q96GA3),0.104
10,KLHL18 (UniProt O94889),0.034
11,MFSD5 isoform 2 (UniProt Q6N075),0.14
12,MEAK7 (UniProt Q6P9B6),-0.097
13,MCCC2 (UniProt Q9HCC0),0.027
14,ITIH4 (UniProt Q14624),-0.413
15,KNTC1 (UniProt P50748),-0.219
16,MFGE8 (UniProt Q08431),0.098
17,KCT2 (UniProt Q8NC54),-0.037
18,MAPK9 (UniProt P45984),-0.071
19,LSS (UniProt P48449),0.384
